From the supplement of paper PMC10849652
The full data set covers some 8,800 targets. This sample favours those with a hit. About 0.5% of all pairs of compound and target were hits.

Experiments:
Assay in all cases: log2 fold change, soluble protein after heating vs DMSO (PISA); higher = thermal stabilisation; K562 lysate, 10 uM; active = over 0.2 and 3.5 SD of the protein, either way, in both replicates (recomputed)
ibrutinib = compound: C=CC(=O)N1CCC[C@@H](n2nc(-c3ccc(Oc4ccccc4)cc3)c3c(N)ncnc32)C1 [ibrutinib]
Outline: (§1)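 Soluble protein was defined as the supernatant remaining after 21,000xg for 90 min, following pooling of heated aliquots and adjustment to 0.5% NP-40 at 4°C. Before that, crude K562 extract at 1 mg/mL protein in PBS pH 7.4 with 1 mM MgCl2 was treated with 10 μM compound for 30 min and heated for 3 min across 48°C-58°C. Quantification used TMTpro 16plex LC-MS/MS with channel sums equalised, and values are log-two fold changes in thermal stability relative to solvent controls from duplicates.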

[1] = compound: CC(=O)c1cnc2ccc(-c3cc(Cl)c(O)c(Cl)c3)nc2c1N[C@H]1CC[C@H](CN(C)C)CC1
Outline: as §1

ralimetinib = compound: CC(C)(C)Cn1c(N)nc2ccc(-c3[nH]c(C(C)(C)C)nc3-c3ccc(F)cc3)nc21 [ralimetinib]
Outline: as §1

[2] = compound: CC(C)(O)CC(=O)NCCn1ccc2ncnc(Nc3ccc(Oc4cccc(C(F)(F)F)c4)c(Cl)c3)c21
Outline: as §1

[3] = compound: CC(C)C1=C2N=C(C=C(N2N=C1)NCC3=CC=CC=C3)NCCCCCCN
Outline: as §1

[4] = compound: CC1=C(C(CC(=O)N1)C2=CC=C(C=C2)C(F)(F)F)C(=O)NC3=C(C=C4C(=C3)C=NN4)F
Outline: as §1

[5] = compound: CC1=C(C2=C(C=C1)C(=O)C3=CC=CC=C3N2CCCN)C
Outline: as §1

[6] = compound: CC1=C(C=C(C=C1)NC(=O)C2=CC(=CC=C2)C(C)(C)C#N)NC3=CC4=C(C=C3)N=CN(C4=O)C
Outline: as §1

[7] = compound: CC1=C(C=C(C=C1)NC(=O)C2=CC(=CC=C2)N(C)C)NC(=O)C3=CC=C(C=C3)O
Outline: as §1

[8] = compound: CC1=CC=C(C=C1)SC2=C3C=C(SC3=CN=C2)C(=O)N
Outline: as §1

vemurafenib = compound: CCCS(=O)(=O)Nc1ccc(F)c(C(=O)c2c[nH]c3ncc(-c4ccc(Cl)cc4)cc23)c1F [vemurafenib]
Outline: as §1

[9] = compound: CCCS(=O)(=O)Nc1ccc(F)c(C(=O)c2c[nH]c3ncc(Cl)cc23)c1F
Outline: as §1

barasertib = compound: CCN(CCCOc1ccc2c(Nc3cc(CC(=O)Nc4cccc(F)c4)[nH]n3)ncnc2c1)CCOP(=O)(O)O [barasertib]
Outline: as §1

[10] = compound: CC[C@@H]1C(=O)N(C)c2cnc(Nc3ccc(C(=O)NC4CCN(C)CC4)cc3OC)nc2N1C1CCCC1
Outline: as §1

volasertib = compound: CC[C@@H]1C(=O)N(C)c2cnc(Nc3ccc(C(=O)N[C@H]4CC[C@H](N5CCN(CC6CC6)CC5)CC4)cc3OC)nc2N1C(C)C [volasertib]
Outline: as §1

[11] = compound: CCn1c(C(=O)N(C2CC2)C2CC2)cc2c3c(ncn3C)c(Nc3cc(C)n(C)n3)nc21
Outline: as §1

[12] = compound: CCn1cc(-c2ccnc3[nH]c(-c4cccc(CN(C)C)c4)cc23)c(-c2ccc(NC(=O)N(C)C)cc2)n1
Outline: as §1

[13] = compound: CN1CCC(CNc2ccc3ncc(-c4cccc(OC(F)(F)F)c4)n3n2)CC1
Outline: as §1

saracatinib = compound: CN1CCN(CCOc2cc(OC3CCOCC3)c3c(Nc4c(Cl)ccc5c4OCO5)ncnc3c2)CC1 [saracatinib]
Outline: as §1

sotrastaurin = compound: CN1CCN(c2nc(C3=C(c4c[nH]c5ccccc45)C(=O)NC3=O)c3ccccc3n2)CC1 [sotrastaurin]
Outline: as §1

Measured: log2 fold change

RFC4 (UniProt P35249)
inactive: ibrutinib -0.01 | [1] -0.008 | ralimetinib -0.01 | [2] -0.015 | [3] 0.032 | [4] 0 | [5] 0.026 | [6] -0.001 | [7] 0.002 | [8] 0.019 | vemurafenib 0.047 | [9] 0.02 | barasertib 0.02 | [10] -0.012 | volasertib -0.042 | [11] 0.003 | [12] -0.086 | [13] 0.028 | saracatinib 0.044 | sotrastaurin 0.003

SCML2 (UniProt Q9UQR0)
UniProt Q9UQR0, sequence (Q9UQR0 whole entry, looked up): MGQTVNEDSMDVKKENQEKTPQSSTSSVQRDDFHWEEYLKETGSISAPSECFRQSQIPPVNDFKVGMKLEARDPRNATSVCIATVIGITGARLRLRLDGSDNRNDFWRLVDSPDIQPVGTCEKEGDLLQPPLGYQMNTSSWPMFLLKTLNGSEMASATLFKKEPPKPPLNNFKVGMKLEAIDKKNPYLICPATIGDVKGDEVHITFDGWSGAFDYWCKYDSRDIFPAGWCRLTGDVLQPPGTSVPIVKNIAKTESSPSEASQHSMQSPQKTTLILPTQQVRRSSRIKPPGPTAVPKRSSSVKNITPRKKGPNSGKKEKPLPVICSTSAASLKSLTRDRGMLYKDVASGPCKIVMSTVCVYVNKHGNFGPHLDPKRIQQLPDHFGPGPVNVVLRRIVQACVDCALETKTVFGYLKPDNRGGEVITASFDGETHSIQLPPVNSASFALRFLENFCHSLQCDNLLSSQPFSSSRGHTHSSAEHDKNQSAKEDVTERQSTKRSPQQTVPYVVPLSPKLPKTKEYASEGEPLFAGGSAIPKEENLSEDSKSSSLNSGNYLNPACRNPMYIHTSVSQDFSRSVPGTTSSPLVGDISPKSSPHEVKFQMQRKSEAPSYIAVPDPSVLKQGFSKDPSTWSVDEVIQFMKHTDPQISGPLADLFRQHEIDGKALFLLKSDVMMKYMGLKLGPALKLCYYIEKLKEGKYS
inactive: ibrutinib -0.011 | [1] 0.028 | ralimetinib 0.004 | [2] 0.034 | [3] -0.011 | [4] 0.011 | [5] -0.012 | [6] -0.015 | [7] -0.006 | [8] 0.109 | vemurafenib 0.033 | [9] -0.006 | barasertib -0.028 | [10] -0.007 | volasertib -0.018 | [11] 0.02 | [12] 0.033 | [13] 0.032 | saracatinib 0.064 | sotrastaurin -0.067

RPL31 (UniProt P62899)
inactive: ibrutinib -0.031 | [1] -0.011 | ralimetinib 0.009 | [2] -0.022 | [3] 0.003 | [4] -0.06 | [5] -0.043 | [6] -0.013 | [7] -0.021 | [8] 0.016 | vemurafenib 0.01 | [9] 0.004 | barasertib 0.004 | [10] 0.006 | volasertib -0.005 | [11] -0.013 | [12] -0.043 | [13] -0.005 | saracatinib 0.024 | sotrastaurin 0.014

SESN2 (UniProt P58004)
UniProt P58004, sequence (P58004 whole entry, looked up): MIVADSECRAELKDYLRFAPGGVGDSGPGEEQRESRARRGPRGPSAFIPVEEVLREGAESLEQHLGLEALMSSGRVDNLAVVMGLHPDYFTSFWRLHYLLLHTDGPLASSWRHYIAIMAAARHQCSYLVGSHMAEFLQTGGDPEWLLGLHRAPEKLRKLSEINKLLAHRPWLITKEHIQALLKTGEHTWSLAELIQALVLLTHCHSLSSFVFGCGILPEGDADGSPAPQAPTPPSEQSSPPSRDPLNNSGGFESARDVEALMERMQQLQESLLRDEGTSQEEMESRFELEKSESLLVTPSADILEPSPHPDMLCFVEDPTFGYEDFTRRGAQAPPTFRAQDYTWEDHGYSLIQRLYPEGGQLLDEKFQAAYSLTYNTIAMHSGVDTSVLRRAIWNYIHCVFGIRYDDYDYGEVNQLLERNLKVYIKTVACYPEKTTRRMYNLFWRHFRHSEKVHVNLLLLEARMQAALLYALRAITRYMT
inactive: ibrutinib -0.001 | [1] -0.038 | ralimetinib 0.018 | [2] 0.007 | [3] 0.019 | [4] -0.051 | [5] -0.064 | [6] 0.008 | [7] 0.078 | [8] 0.205 | vemurafenib -0.008 | [9] 0.025 | barasertib 0.049 | [10] -0.103 | volasertib -0.066 | [11] 0.019 | [12] 0.02 | [13] -0.105 | saracatinib -0.043 | sotrastaurin 0.047

RAB21 (UniProt Q9UL25)
active: [12] 0.262
inactive: ibrutinib 0.026 | [1] -0.004 | ralimetinib 0.057 | [2] -0.02 | [3] -0.002 | [4] 0.019 | [5] 0.021 | [6] -0.023 | [7] -0.002 | [8] 0.015 | vemurafenib -0.038 | [9] -0.005 | barasertib 0.041 | [10] 0.005 | volasertib -0.006 | [11] 0.008 | [13] -0.06 | saracatinib 0.029 | sotrastaurin -0.021

SAR1A (UniProt Q9NR31)
UniProt Q9NR31, sequence (Q9NR31 whole entry, looked up): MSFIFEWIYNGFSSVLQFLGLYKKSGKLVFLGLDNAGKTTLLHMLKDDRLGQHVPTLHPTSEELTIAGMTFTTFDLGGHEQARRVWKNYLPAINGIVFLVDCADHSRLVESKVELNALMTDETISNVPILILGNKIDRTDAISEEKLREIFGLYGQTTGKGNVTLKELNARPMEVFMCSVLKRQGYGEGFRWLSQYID
inactive: ibrutinib -0.082 | [1] -0.105 | ralimetinib 0.027 | [2] -0.028 | [3] 0.026 | [4] 0.163 | [5] -0.042 | [6] 0.021 | [7] -0.045 | [8] 0.112 | vemurafenib 0.109 | [9] 0 | barasertib 0.07 | [10] 0.03 | volasertib -0.05 | [11] 0.021 | [12] -0.009 | [13] -0.108 | saracatinib 0.025 | sotrastaurin 0.084

RIOK1 (UniProt Q9BRS2)
UniProt Q9BRS2, sequence (Q9BRS2 whole entry, looked up): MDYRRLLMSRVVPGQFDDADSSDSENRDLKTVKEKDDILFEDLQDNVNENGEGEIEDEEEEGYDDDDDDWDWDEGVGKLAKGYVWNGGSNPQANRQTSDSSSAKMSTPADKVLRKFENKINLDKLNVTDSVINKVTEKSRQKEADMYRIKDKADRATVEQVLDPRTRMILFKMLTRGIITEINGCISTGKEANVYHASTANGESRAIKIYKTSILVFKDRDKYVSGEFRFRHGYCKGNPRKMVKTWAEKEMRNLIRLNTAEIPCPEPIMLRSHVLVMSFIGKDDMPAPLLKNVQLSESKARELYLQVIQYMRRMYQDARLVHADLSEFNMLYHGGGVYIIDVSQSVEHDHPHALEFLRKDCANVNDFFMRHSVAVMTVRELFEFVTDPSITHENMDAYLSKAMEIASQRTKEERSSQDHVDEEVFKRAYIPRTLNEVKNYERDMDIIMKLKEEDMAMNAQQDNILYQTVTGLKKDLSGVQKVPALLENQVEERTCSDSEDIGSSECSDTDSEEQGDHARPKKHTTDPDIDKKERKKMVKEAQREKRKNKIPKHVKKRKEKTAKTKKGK
inactive: ibrutinib 0.006 | [1] 0.251 | ralimetinib 0.002 | [2] -0.003 | [3] -0.005 | [4] 0.004 | [5] -0.009 | [6] 0.015 | [7] -0.009 | [8] 0.249 | vemurafenib 0.021 | [9] 0.023 | barasertib 0.001 | [10] 0.02 | volasertib -0.093 | [11] 0.004 | [12] 0.017 | [13] 0.057 | saracatinib 0.032 | sotrastaurin 0.001

SCD (UniProt O00767)
UniProt O00767, sequence (O00767 whole entry, looked up): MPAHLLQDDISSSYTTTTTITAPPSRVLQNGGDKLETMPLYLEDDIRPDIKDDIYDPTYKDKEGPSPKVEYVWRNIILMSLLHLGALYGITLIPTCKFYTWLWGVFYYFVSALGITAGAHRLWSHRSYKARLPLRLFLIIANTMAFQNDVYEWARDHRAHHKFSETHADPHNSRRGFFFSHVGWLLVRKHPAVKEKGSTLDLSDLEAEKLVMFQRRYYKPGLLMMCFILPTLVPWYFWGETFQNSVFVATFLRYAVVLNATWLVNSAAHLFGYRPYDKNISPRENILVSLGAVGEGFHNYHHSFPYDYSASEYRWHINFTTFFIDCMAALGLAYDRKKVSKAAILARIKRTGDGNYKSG
inactive: ibrutinib -0.06 | [1] -0.053 | ralimetinib 0.059 | [2] -0.009 | [3] -0.052 | [4] 0.032 | [5] 0.047 | [6] 0.02 | [7] -0.085 | [8] -0.128 | vemurafenib -0.03 | [9] 0.111 | barasertib 0.042 | [10] 0.006 | volasertib 0.098 | [11] -0.082 | [13] 0.212 | saracatinib 0.071 | sotrastaurin 0.084
active: [12] -0.504

RIPK1 (UniProt Q13546)
UniProt Q13546, sequence (Q13546 whole entry, looked up): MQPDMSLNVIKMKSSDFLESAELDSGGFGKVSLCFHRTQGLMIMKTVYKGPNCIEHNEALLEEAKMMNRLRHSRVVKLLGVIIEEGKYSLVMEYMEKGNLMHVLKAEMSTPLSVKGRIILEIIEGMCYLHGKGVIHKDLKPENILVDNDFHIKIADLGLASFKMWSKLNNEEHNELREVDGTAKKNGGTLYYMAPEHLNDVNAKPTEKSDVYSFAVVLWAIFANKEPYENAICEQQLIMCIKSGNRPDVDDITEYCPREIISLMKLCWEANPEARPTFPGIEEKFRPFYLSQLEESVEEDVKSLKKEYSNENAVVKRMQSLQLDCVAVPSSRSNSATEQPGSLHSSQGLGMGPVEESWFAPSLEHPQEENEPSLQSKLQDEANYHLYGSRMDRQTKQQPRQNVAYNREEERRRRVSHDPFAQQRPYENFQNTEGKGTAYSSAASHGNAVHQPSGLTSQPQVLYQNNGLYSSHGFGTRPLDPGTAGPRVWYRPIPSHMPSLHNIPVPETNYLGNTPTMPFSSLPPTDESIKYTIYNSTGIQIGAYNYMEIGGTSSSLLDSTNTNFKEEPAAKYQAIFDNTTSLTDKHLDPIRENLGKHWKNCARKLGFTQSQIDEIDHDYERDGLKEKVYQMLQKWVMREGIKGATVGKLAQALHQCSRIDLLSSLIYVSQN
inactive: ibrutinib -0.02 | [1] -0.025 | ralimetinib -0.009 | [2] -0.011 | [3] 0.018 | [4] 0.001 | [5] -0.013 | [6] 0.001 | [7] -0.02 | [8] 0.003 | vemurafenib -0.053 | [9] 0.027 | barasertib 0.01 | [10] -0.026 | volasertib -0.066 | [11] 0.027 | [12] -0.019 | [13] -0.013 | saracatinib 0.016 | sotrastaurin -0.045

RALGAPA1 isoform 6 (UniProt Q6GYQ0)
inactive: ibrutinib 0.047 | [1] -0.06 | ralimetinib 0.01 | [2] 0.002 | [3] -0.01 | [4] -0.039 | [5] 0.02 | [6] -0.007 | [7] 0.038 | [8] -0.081 | vemurafenib -0.008 | [9] 0.017 | barasertib 0.196 | [10] 0.02 | volasertib -0.03 | [11] -0.007 | [13] 0.074 | saracatinib 0.049 | sotrastaurin 0.03
active: [12] -0.377

RFC3 (UniProt P40938)
inactive: ibrutinib 0.024 | [1] 0.131 | ralimetinib 0.03 | [2] -0.012 | [3] -0.04 | [4] 0.004 | [5] -0.034 | [6] 0.002 | [7] 0.042 | [8] -0.008 | vemurafenib 0.021 | [9] 0.025 | barasertib 0.046 | [10] -0.033 | volasertib -0.065 | [11] 0.013 | [12] 0.133 | [13] 0.001 | saracatinib 0.001 | sotrastaurin 0.039

SEH1L isoform 1 (UniProt Q96EE3)
UniProt Q96EE3, sequence (Q96EE3 whole entry, looked up): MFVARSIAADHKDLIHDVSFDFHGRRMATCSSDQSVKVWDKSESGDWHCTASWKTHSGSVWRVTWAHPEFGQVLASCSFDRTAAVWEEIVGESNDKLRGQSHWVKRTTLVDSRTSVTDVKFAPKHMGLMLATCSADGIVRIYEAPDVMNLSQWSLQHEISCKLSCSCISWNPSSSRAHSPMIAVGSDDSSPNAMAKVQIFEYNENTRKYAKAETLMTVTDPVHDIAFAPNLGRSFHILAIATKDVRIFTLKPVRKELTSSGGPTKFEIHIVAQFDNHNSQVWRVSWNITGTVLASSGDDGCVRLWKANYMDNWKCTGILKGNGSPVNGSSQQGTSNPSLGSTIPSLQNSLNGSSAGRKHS
inactive: ibrutinib 0.013 | [1] -0.024 | ralimetinib -0.011 | [2] -0.008 | [3] 0.005 | [4] -0.021 | [5] -0.014 | [6] 0.015 | [7] 0.017 | [8] -0.014 | vemurafenib -0.029 | [9] -0.001 | barasertib 0.004 | [10] 0.069 | [11] -0.015 | [12] -0.022 | [13] 0.021 | saracatinib -0.005 | sotrastaurin -0.01
active: volasertib 0.216

RAD50 isoform 2 (UniProt Q92878)
UniProt Q92878, sequence (Q92878 whole entry, looked up): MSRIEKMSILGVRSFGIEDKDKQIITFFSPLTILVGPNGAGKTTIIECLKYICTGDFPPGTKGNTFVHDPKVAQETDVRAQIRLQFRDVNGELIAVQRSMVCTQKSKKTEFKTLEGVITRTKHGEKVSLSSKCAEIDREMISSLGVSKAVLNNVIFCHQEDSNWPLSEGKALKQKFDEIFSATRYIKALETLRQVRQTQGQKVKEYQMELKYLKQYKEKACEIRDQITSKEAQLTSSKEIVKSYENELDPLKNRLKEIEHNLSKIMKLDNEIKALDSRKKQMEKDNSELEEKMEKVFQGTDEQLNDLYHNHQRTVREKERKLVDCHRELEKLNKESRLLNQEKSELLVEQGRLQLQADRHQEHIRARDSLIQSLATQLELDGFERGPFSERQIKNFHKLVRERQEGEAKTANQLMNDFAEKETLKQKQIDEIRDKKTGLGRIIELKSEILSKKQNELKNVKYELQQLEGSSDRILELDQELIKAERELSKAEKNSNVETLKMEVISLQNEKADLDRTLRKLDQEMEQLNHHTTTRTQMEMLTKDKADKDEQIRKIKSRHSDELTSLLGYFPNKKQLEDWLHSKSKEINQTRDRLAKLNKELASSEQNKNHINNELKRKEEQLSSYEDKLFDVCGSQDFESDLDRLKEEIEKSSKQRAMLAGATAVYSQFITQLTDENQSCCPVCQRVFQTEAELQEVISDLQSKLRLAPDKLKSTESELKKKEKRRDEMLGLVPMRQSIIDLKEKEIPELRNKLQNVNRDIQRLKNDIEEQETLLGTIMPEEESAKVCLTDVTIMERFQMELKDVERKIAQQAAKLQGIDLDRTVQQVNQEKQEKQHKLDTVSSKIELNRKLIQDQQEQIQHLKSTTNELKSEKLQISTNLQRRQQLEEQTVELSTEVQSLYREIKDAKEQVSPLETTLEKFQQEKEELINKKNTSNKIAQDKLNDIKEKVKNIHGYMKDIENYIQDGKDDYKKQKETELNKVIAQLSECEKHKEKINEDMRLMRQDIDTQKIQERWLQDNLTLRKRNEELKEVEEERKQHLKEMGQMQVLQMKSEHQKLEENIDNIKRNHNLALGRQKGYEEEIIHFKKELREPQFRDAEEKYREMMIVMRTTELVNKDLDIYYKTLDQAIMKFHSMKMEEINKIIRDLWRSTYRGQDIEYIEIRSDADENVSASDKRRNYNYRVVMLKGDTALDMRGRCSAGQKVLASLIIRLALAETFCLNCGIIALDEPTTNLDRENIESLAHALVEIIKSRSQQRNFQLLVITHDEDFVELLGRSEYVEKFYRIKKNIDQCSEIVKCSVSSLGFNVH
inactive: ibrutinib 0.002 | [1] -0.01 | ralimetinib 0.01 | [2] 0.018 | [3] 0 | [4] -0.001 | [5] 0.03 | [6] 0 | [7] 0.017 | [8] -0.006 | vemurafenib 0.004 | [9] 0.013 | barasertib 0.025 | [10] -0.011 | volasertib -0.047 | [11] 0.039 | [12] -0.024 | [13] -0.024 | saracatinib 0 | sotrastaurin 0.036

RCOR3 isoform 3 (UniProt Q9P2K3)
inactive: ibrutinib -0.009 | [1] -0.03 | ralimetinib 0.014 | [2] -0.004 | [3] 0.011 | [4] 0 | [5] 0.002 | [6] -0.038 | [7] 0.002 | [8] -0.011 | vemurafenib -0.03 | [9] -0.01 | barasertib -0.003 | [10] -0.001 | volasertib -0.012 | [11] 0.029 | [12] -0.017 | [13] 0.003 | saracatinib 0.03 | sotrastaurin -0.015

RBM8A (UniProt Q9Y5S9)
inactive: ibrutinib -0.001 | [1] -0.016 | ralimetinib -0.011 | [2] 0.057 | [3] -0.038 | [4] -0.004 | [5] 0.066 | [6] -0.101 | [7] 0.035 | [8] 0.027 | vemurafenib -0.086 | [9] -0.045 | barasertib 0.027 | [10] -0.091 | volasertib -0.016 | [11] 0.047 | [12] 0.35 | [13] -0.198 | saracatinib -0.043 | sotrastaurin 0.047

RAP1B (UniProt P61224)
UniProt P61224, sequence (P61224 whole entry, looked up): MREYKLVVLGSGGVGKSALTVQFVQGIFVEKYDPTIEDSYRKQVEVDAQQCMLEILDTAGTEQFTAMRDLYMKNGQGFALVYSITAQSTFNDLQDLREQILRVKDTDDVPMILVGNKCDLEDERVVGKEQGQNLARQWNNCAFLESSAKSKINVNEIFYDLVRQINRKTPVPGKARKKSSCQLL
active: [12] 0.372
inactive: ibrutinib -0.024 | [1] -0.005 | ralimetinib 0.051 | [2] -0.03 | [3] -0.014 | [4] -0.01 | [5] 0.004 | [6] 0.008 | [7] -0.017 | [8] -0.008 | vemurafenib 0.006 | [9] 0.008 | barasertib 0.054 | [10] 0.061 | volasertib 0.018 | [11] -0.037 | [13] -0.035 | saracatinib 0.002 | sotrastaurin 0.005
